Where “and” joins values, the source holds several entries; their conditions need not be identical. Equal values may be shown once. Some compounds were tested as several samples or in several runs, with calls that do not always agree. Calls of active or inactive are those of the source. Rule for the calls: active = hit-call score of the fitted dose curve at least 0.9, where 1 is the maximum; inactive = score below 0.9.
experiment: ATG_ERE_CIS: Attagene CIS-FACTORIAL HepG2 Assay for Estrogen Response Element (ERE) (AID 2282940); conditions: HepG2 ERE cis-reporter, Attagene RNA transcript; actives raise or lower the signal
Experimental: ATG_CIS is a cell-based, multiplexed-readout assay that uses HepG2, a human liver cell line, with measurements taken at 24 hours after chemical dosing in a 24-well plate.ATG_ERE_CIS is one of 52 assay component(s) measured or calculated from the ATG_CIS assay. It is designed to make measurements of mRNA induction, a form of inducible reporter, as detected with fluorescence intensity signals by Reverse transcription polymerase chain reaction (RT-PCR) and Capillary electrophoresis technology.Data from the assay component ATG_ERE_CIS was analyzed into 1 assay endpoint. This assay endpoint, ATG_ERE_CIS, was analyzed with bidirectional fitting relative to DMSO as the negative control and baseline of activity. Using a type of inducible reporter, measures of mRNA for gain or loss-of-signal activity can be used to understand the reporter gene at the transcription factor-level as they relate to the gene ESR1. Furthermore, this assay endpoint can be referred to as a primary readout, because this assay has produced multiple assay endpoints where this one serves a reporter gene function. To generalize the intended target to other relatable targets, this assay endpoint is annotated to the nuclear receptor intended target family, where the subfamily is steroidal.
Human liver HepG2 cells are transiently transfected with multiple reporter transcription units (MRTUs) in 6-well plates using FuGene 6 reagent (Roche; 3 ml FuGene/1 mg DNA). The MRTU constructs are regulated by a cis-regulating element (promoter). […] A major difference between the CIS and TRANS system is that in CIS activities of endogenous TFs are measured, whereas the TRANS assay evaluates changes in activities of exogenous, chimeric NR-Gal4 proteins. […] At the end of 24 hour incubation, total RNA was isolated using TriZol reagent (Invitrogen). The isolated RNA is then reverse-transcribed using oligo(dT) primer and Mo-MLV reverse transcriptase (Invitrogen) with DNAse I (Ambion) treatment for 30 min. The one-tenth of the produced cDNA was amplified by PCR using Taq DNA polymerase (Invitrogen) and two reporter sequence-specific primers. The PCR products were fluorescently labeled by primer extension with 6-arboxyfluorescein (6-FAM) 5'-labeled reporter sequence-specific primer (2 min at 95 C, 20 s at 68 C and 10 min at 72 C) and these products were digested with 5U of HpaI (New England Biolabs) for 2h at 37 C. The fragments were purified using Qiaquick PCR columns (Qiagen), analyzed on an ABI 3130xL genetic analyzer (Applied Biosystems) with peak positions identified by using a set of X-rhodamine (ROX)-labeled MapMarker1000 molecular weight standards (BioVentures). The raw capillary electrophoresis data was processed using Attagraph software (Attagene).

Question: For O=C(O)C(F)(F)C(F)(F)C(F)(F)C(F)(F)C(F)(F)C(F)(F)C(F)(F)C(F)(F)C(F)(F)C(F)F, which AC50 is on record?
Answer: 26.3 µM (active)

Question: For O=C(CC(=O)C(F)(F)C(F)(F)F)C(F)(F)F, which outcome is on record?
Answer: inactive

Question: With C=CC/C=C/C/C=C/C/C=C/C as the molecule, how does the outcome read?
Answer: inactive

Question: With CC(C)=CCCC(C)CCOC(=O)C(C)C (stereo not given) as the molecule, how does the outcome read?
Answer: inactive

Question: Which AC50 does the source give for c1ccc(-c2ccccc2-c2ccccc2)cc1 here?
Answer: 3.47 µM (active)

Question: Which AC50 does the source give for O=C(O)C(F)(F)C(F)(F)C(F)(F)F here?
Answer: 150 µM (active)

Question: And the outcome?
Answer: inactive

Question: With OC[C@@H](O)[C@@H](O)[C@H](O)[C@@H](O)CO as the molecule, how does the outcome read?
Answer: inactive

Question: What about the AC50 of the same molecule?
Answer: 30.6 µM (active)

Question: Which outcome does the source give for C=CC(F)(F)C(F)(F)C(F)(F)C(F)(F)C(F)(F)C(F)(F)C(F)(F)C(F)(F)F here?
Answer: inactive

Question: Which AC50 does the source give for CC(Cc1ccc(O)c(O)c1)C(C)Cc1ccc(O)c(O)c1 (stereo not given) here?
Answer: 8.81 µM (active)

Question: With C=C(C)C(=O)OCC(F)(F)C(F)(F)C(F)(F)F as the molecule, how does the outcome read?
Answer: inactive

Question: What about the AC50 of the same molecule?
Answer: 30.8 µM (active)

Question: Which AC50 does the source give for FC(F)(I)C(F)(F)C(F)(F)C(F)(F)I here?
Answer: 0.291 µM (active)

Question: For O=S(=O)(O)C(F)(F)C(F)(F)C(F)(F)C(F)(F)C(F)(F)C(F)(F)C(F)(F)F, which AC50 is on record?
Answer: 48.4 µM (active) and 69.9 µM (active)

Question: With CC(C)(C)c1ccc(OC2CCCCC2O)cc1 (stereo not given) as the molecule, how does the outcome read?
Answer: inactive

Question: For OCCCC(F)(F)C(F)(F)C(F)(F)F, which outcome is on record?
Answer: inactive

Question: For CCCCCCCCC(F)(F)C(F)(F)C(F)(F)C(F)(F)C(F)(F)C(F)(F)F, which outcome is on record?
Answer: inactive

Question: With CCCCCCCCCCCCCCCC[N+](C)(C)Cc1ccccc1 as the molecule, how does the outcome read?
Answer: inactive

Question: With CN(C)Cc1ccccc1O as the molecule, how does the outcome read?
Answer: inactive

Question: Which outcome does the source give for CCCCCCS here?
Answer: inactive

Question: With FC(F)(F)C(F)(F)C(F)(F)C(F)(F)C(F)(F)C(F)(F)CCS as the molecule, how does the AC50 read?
Answer: 26.4 µM (active)

Question: Which AC50 does the source give for C=C(C)C(=O)OCCC(F)(F)C(F)(F)C(F)(F)C(F)(F)C(F)(C(F)(F)F)C(F)(F)F here?
Answer: 13.8 µM (active)

Question: Which outcome does the source give for Cc1cc(C)cc(O)c1 here?
Answer: inactive

Question: For CS(C)(=O)=O, which outcome is on record?
Answer: inactive

Question: For FC(F)(F)C(F)(F)C(F)(F)CI, which outcome is on record?
Answer: inactive

Question: Which outcome does the source give for NC(=O)C(F)(F)C(F)(F)C(F)(F)C(F)(F)F here?
Answer: inactive

Question: Which outcome does the source give for CCCCC(CC)COP(=O)(O)OCC(CC)CCCC (stereo not given) here?
Answer: inactive

Question: Which outcome does the source give for CC(C)c1ccccc1N here?
Answer: inactive

Question: For O=C(Cl)C(F)(F)C(F)(F)C(F)(F)C(F)(F)C(F)(F)C(F)(F)C(F)(F)C(F)(F)F, which outcome is on record?
Answer: inactive

Question: With O=C(O)C(F)(OC(F)(F)C(F)(OC(F)(F)C(F)(F)C(F)(F)F)C(F)(F)F)C(F)(F)F (stereo not given) as the molecule, how does the outcome read?
Answer: inactive

Question: With C1COCCN1 as the molecule, how does the outcome read?
Answer: inactive

Question: With O=P(O)(O)OCCC(F)(F)C(F)(F)C(F)(F)C(F)(F)C(F)(F)C(F)(F)F as the molecule, how does the AC50 read?
Answer: 18.3 µM (active)

Question: With CCN(CC)c1ccc2c(C)cc(=O)oc2c1 as the molecule, how does the outcome read?
Answer: inactive

Question: For Cc1cccc(N(C)C)c1, which outcome is on record?
Answer: inactive

Question: For O=C(O)C(F)(F)C(F)(F)C(F)(F)C(F)(F)C(F)(F)C(F)(F)C(F)(F)C(F)(F)C(F)(F)C(F)(F)C(F)(F)C(F)(F)F, which outcome is on record?
Answer: inactive

Question: For O=C(C=Cc1ccccc1)OCC=Cc1ccccc1, which outcome is on record?
Answer: inactive

Question: With CCCCCCOC(=O)c1ccccc1O as the molecule, how does the AC50 read?
Answer: 31.4 µM (active)

Question: For COC(=O)CCC(F)(F)C(F)(F)C(F)(F)C(F)(F)F, which AC50 is on record?
Answer: 6.98 µM (active)

Question: For CCN(Cc1cccc(S(=O)(=O)O)c1)c1ccc(C(=C2C=CC(=[N+](CC)Cc3cccc(S(=O)(=O)O)c3)C=C2)c2ccc(O)cc2S(=O)(=O)[O-])cc1, which AC50 is on record?
Answer: 16.8 µM (active)

— PubChem BioAssay (EPA / NIEHS)
